PGE2 EP2 inh: human EP2 receptor antagonists, primary screen, TR-FRET cAMP, C6 glioma cells; 0.52% of 260,000 active; Prostaglandin E2 receptor EP2 subtype (Homo sapiens), P43116; C6 glioma cells expressing human EP2; cells stimulated with saturating PGE2; inhibition, % at 25 µM;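 active means percent inhibition above 40 after rounding to a whole number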;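 further: rat C6 glioma host cells with rolipram phosphodiesterase inhibitor present; the protocol text gives 20 µM as final concentration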
HMGR II inh: inhibitors of E. faecalis class II HMGR, primary screen, biochemical, Enterococcus faecalis. inhibition, % at 10 µM. purified E. faecalis HMGR, NADPH absorbance 340 nm kinetic. AID 1066, 2008. 0.41% of 190,000 active;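 active means inhibition above a set limit, the median over all tested compounds plus 3 SD, cut at about 9.5% in these data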;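 further: enzyme runs in reverse so mevalonate oxidation gives rising NADPH absorbance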
m-calpain inh: inhibitors of pig calpain II, primary screen, biochemical, fluorogenic peptide substrate, 1536-well. inhibition, % at 16 µM. 0.37% of 220,000 active. purified calpain II, 30 min;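 active means inhibition above about 50%, limit read from the data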
Furin inh: human furin inhibitors, primary screen, biochemical, fluorescence intensity; 0.061% of 220,000 active; purified furin, fluorogenic substrate cleavage; inhibition, % at 20 µM or 30 µM; in the data active means inhibition above about 25%
Target sequence (P09958 108-714 limits assumed): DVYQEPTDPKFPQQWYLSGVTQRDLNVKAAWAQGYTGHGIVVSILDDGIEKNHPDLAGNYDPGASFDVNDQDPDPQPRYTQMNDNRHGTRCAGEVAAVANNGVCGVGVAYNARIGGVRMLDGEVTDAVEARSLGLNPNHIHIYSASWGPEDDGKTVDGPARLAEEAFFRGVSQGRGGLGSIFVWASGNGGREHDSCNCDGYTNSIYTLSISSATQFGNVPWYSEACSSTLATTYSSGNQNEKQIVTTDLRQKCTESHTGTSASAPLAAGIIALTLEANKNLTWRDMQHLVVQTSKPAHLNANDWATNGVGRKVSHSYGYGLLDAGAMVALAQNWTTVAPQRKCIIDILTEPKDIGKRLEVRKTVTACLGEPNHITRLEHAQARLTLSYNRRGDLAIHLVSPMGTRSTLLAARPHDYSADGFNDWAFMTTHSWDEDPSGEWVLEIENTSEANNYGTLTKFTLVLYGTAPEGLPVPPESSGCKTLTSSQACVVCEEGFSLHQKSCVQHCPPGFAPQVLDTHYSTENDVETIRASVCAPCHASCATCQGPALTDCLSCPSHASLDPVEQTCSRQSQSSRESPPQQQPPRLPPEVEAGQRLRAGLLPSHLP
EP2 modulator: EP2 receptor modulators, cAMP readout, primary screen, cell-based, HTRF cAMP, PGE2 stimulation; Prostaglandin E2 receptor EP2 subtype (Homo sapiens), P43116; EP2-expressing cells, cAMP HTRF FRET, PGE2 co-stimulation; induction, % at 25 µM; 0.83% of 260,000 active; AID 940, 2007;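 active means compounds whose cAMP rise, as percent of the full-agonist control response, exceeds 60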;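 further: rat C6 glioma line stably carrying human EP2 under a CMV promoter; the protocol text gives 20 µM as final concentration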
Each line names hits and unclear results; the compound was inactive in the other large screens; ! = a repeat was not active. An excerpt weighted towards active compounds, which were near 1.9% of everything screened.

Cc1ccc(C(C)n2cc(C(=O)NCCCN3CCC(C)CC3)nn2)cc1 (stereo not drawn)	none (no result: HMGR II inh, m-calpain inh, Furin inh)
C[C@]12CCC3c4ccc(O)cc4CCC3C1CC[C@@H]2OC(=O)CCC1CCCC1 (stereo partly drawn)	none (no result: HMGR II inh, m-calpain inh, Furin inh)
C=CCn1c(N2CC(C)CC(C)C2)nc2c1c(=O)[nH]c(=O)n2C (stereo not drawn)	none (no result: HMGR II inh, m-calpain inh, Furin inh)
CCc1ccc(NC(=O)CSc2nnc(-c3ccco3)n2CCOC)cc1	none (no result: HMGR II inh, m-calpain inh, Furin inh)
COc1ccc(/C(O)=C2/C(=O)C(=O)NC2c2ccc(F)cc2)cc1OC (stereo not drawn)	EP2 modulator 70.0 (no result: HMGR II inh, m-calpain inh, Furin inh)
C=C[C@@H](C1=CC(=O)C(OC)=C(OC)C1=O)c1ccccc1	PGE2 EP2 inh 120 (no result: HMGR II inh, m-calpain inh, Furin inh)
CN1CCN(C(=O)CC2(CC(=O)O)CCCC2)CC1	HMGR II inh 12.6
CCOC(=O)c1c(NC(=O)Nc2ccccc2)sc(C)c1C	EP2 modulator 62
COc1ccccc1NC(=S)N(Cc1ccccc1)Cc1ccccn1	none
CCN1C(=O)C(C2SC(=S)N(CC)C2=O)SC1=S (stereo not drawn)	none (no result: HMGR II inh, m-calpain inh, Furin inh)
COc1cccc(-n2c(SCC(=O)OC(C)C)nnc2-c2cccnc2)c1	m-calpain inh 52
CC(C(=O)N1CCc2ccccc21)N1CCc2ccccc2C1 (stereo not drawn)	none
C/C(=N\NC1=NCCN1)c1cn(C2=NCCN2)nc1C	PGE2 EP2 inh 49 (no result: HMGR II inh, m-calpain inh, Furin inh)
Cc1ccccc1NC(=S)N(CCN1CCCCCC1)Cc1cccs1	HMGR II inh 10
COc1ccc(NC(=S)NCCc2ccc(Cl)cc2)c(OC)c1	PGE2 EP2 inh 58
Cc1ccc(NC(=O)CSc2nnc(-c3cccnc3)n2C)cc1C	none (no result: HMGR II inh, m-calpain inh, Furin inh)
COc1ccc(OC)c(CC(=O)N2CC[C@@H](c3ccccc3)[C@H](O)C2)c1	none (no result: HMGR II inh, m-calpain inh, Furin inh)
CC(C)C(=O)c1cc2c(cc1NC(=O)c1cccs1)OCCO2	EP2 modulator 65
CCOC(=O)c1cc(C)sc1NC(=O)c1ccccc1Cl	EP2 modulator 71.5 (no result: HMGR II inh, m-calpain inh, Furin inh)
CCC(C)(C)n1nnnc1C(c1ccc(C(F)(F)F)cc1)N1CCC(C)CC1 (stereo not drawn)	EP2 modulator 77 (no result: HMGR II inh, m-calpain inh, Furin inh)
CCOC(=O)c1ccc(S(=O)(=O)N(Cc2cc3cc(CC)ccc3[nH]c2=O)CC2CCCO2)cc1 (stereo not drawn)	none (no result: HMGR II inh, m-calpain inh, Furin inh)
Clc1ccc(/C=N/NC(=Nc2ccccc2)c2ccccn2)c(Cl)c1	EP2 modulator 61 (no result: PGE2 EP2 inh)
O=C(c1ccc(F)cc1)N1CCCC(c2ccccc2)C1 (stereo not drawn)	HMGR II inh 13.1
CCOC(=O)c1c(N)nn(C(=O)c2ccccc2F)c1-c1ccc(OC)cc1	none
O=C(NN=C1CCCCCC1)c1cccnc1	none
Cc1nc2c(-c3ccc(F)cc3)c(C)nn2c(C)c1CCC(=O)N1CCOCC1	none
CN1CCCN(C(=O)CC2(CC(=O)O)CCCC2)CC1	none
Cc1cc(C)n(CCC(=O)NCCc2nc(-c3ccncc3)n[nH]2)n1	none (no result: HMGR II inh, m-calpain inh, Furin inh)
CCc1ccc(S(=O)(=O)NCc2cn3c(C)csc3n2)s1	m-calpain inh 100
Cc1ccc(C(C)C)c(OCCNC(=S)Nc2cccc3ccccc23)c1	m-calpain inh 50.9
CCN(C(=O)C1CC1)c1nc(-c2cc(OC)ccc2OC)cs1	EP2 modulator 65.3 (no result: HMGR II inh, m-calpain inh, Furin inh)
CC(=O)Nc1nncs1	none (no result: HMGR II inh, m-calpain inh, Furin inh)
COc1ccc(CC(=O)Nc2nc(-c3cc(OC)ccc3OC)cs2)cc1	none
O=C(Nc1ccc(Cl)c(Cl)c1)Nc1nnc(-c2ccncc2)s1	m-calpain inh 102
C[C@@H](Cn1nnc2ccccc21)NC(=O)c1ccc(N2CCCCS2(=O)=O)cc1	none (no result: HMGR II inh, m-calpain inh, Furin inh)
CC1=C(C(=O)OCC(C)C)C23C(=O)c4ccccc4C2(O1)OC(N)=C3C#N (stereo not drawn)	m-calpain inh 59
CCN1CCCc2cc(CN(CCN3CCOCC3)C(=S)Nc3ccccc3OC)ccc21	none
CCOC(=O)c1c(N)sc(C(O)(C(F)(F)F)C(F)(F)F)c1-c1ccccc1	none
CC(C)(C)NC(=O)c1ccc(Sc2ccccc2)c([N+](=O)[O-])c1	m-calpain inh 54.1
Cc1ccc(C)n1Cc1ccccc1Cl	EP2 modulator 65
COc1ccc(S(=O)(=O)Nc2cc(Cl)c3oc(=O)sc3c2)cc1	none (no result: HMGR II inh, m-calpain inh, Furin inh)
CCc1ccc2[nH]c(=O)c(CN(CCCO)C(=O)NC3CCCCC3)cc2c1	none (no result: HMGR II inh, m-calpain inh, Furin inh)
COc1cc2c(cc1OC)-c1cc(Nc3ccccc3)nc(=O)n1CC2	none (no result: HMGR II inh)
Cc1ccc(NC(=O)/C(=C/c2ccco2)c2ccccc2)c(C)c1	EP2 modulator 64.8
CCCCN(CCCC)C(=O)C1(P(=O)(c2ccccc2)c2ccccc2)CCC1	EP2 modulator 85 (no result: HMGR II inh)
O=C(O)c1cccc(Cn2c(Cl)c(/C=N/NC(=O)c3cc4ccccc4cc3O)sc2=O)c1	m-calpain inh 59 (no result: HMGR II inh)
CCC1Oc2ccccc2N(CC(=O)NCc2ccco2)C1=O (stereo not drawn)	HMGR II inh 41
CCC(CC)c1nnc(NC(=O)c2ccc(NC(C)=O)cc2)s1	none (no result: HMGR II inh, m-calpain inh, Furin inh)
COc1cc2c(cc1OC)CN(C(C)C(=O)N1CCc3ccccc31)CC2 (stereo not drawn)	HMGR II inh 19.2
CCCCOc1ccc(Br)cc1/C(C)=N/NC1=NCCN1	none
CCOc1ccc(C2C(C#N)=C(N)Oc3cc(C)oc(=O)c32)cc1 (stereo not drawn)	HMGR II inh 16
COc1cccc(N=C2SC(C(=O)Nc3ccccc3F)CC(=O)N2C)c1 (stereo not drawn)	PGE2 EP2 inh 163
CC1CN(CC(=O)Nc2nnc(Cc3cccc(F)c3)s2)CC(C)O1 (stereo not drawn)	none (no result: HMGR II inh, m-calpain inh, Furin inh)
Cc1[nH]n(-c2ccc(Cl)c(Cl)c2)c(=O)c1CCO	none
CCN(CC)C(=O)Cn1nc2c(C)cc3cc(OC)ccc3n2c1=O	none (no result: HMGR II inh, m-calpain inh, Furin inh)
CSc1nc2cc(Oc3cccc(Cl)c3Cl)c(Cl)cc2[nH]1	m-calpain inh 61 (no result: Furin inh, EP2 modulator)
COc1cc2c(cc1NC(=S)Nc1cccc3ccccc13)oc1ccccc12	PGE2 EP2 inh 43
FC(F)(F)c1cc(CCN2C(=S)NC[C@@H]2c2ccccc2)cc(C(F)(F)F)c1	none (no result: HMGR II inh)
Cc1ccc2cc(CN(Cc3ccco3)C(=S)NCc3ccccc3)c(=O)[nH]c2c1C	none (no result: HMGR II inh, m-calpain inh, Furin inh)
NS(=O)(=O)C1=C(Cl)CC2=NC(CCC(=O)O)=NS(=O)(O)=C2C1	PGE2 EP2 inh 45 (no result: HMGR II inh, m-calpain inh, Furin inh)
O=S(=O)(Cc1ccccc1)NCC1CCCN(Cc2ccc(F)c(F)c2)C1 (stereo not drawn)	m-calpain inh 65
O=C(O)/C(=C/c1ccco1)c1ccccc1	none
Cc1cc2cc(C)c(SCC(=O)Nc3ccc4c(c3)OCO4)nc2cc1C	none (no result: HMGR II inh, m-calpain inh, Furin inh)
C=CC(C1=CC(=O)C=CC1=O)c1ccccc1 (stereo not drawn)	none (no result: HMGR II inh, m-calpain inh, Furin inh)
CCc1ccc2c(c1)-c1c(s[s+]c1SC(C)=O)C(C)(C)N2	EP2 modulator 65 (no result: HMGR II inh, m-calpain inh, Furin inh)
COc1ccc(OC)c(-c2csc(N(C)C(=O)COc3ccc(C)cc3)n2)c1	PGE2 EP2 inh 53.9 (no result: HMGR II inh, m-calpain inh, Furin inh)
N#Cc1sc2nc(-c3ccccc3)cc(-c3ccco3)c2c1N	none
Nc1[nH]n2c(=O)c3c(nc2c1N=Nc1ccc(Cl)cc1)CCCC3	EP2 modulator 64
CC(C)n1c(O)c(N=NC(=O)CNC(=O)CCc2ccccc2)c2ccccc21	m-calpain inh 66 (no result: HMGR II inh)
Cc1nc2ccccc2c(=O)n1NC(=S)Nc1ccccc1	none (no result: HMGR II inh, m-calpain inh, Furin inh)

Source: PubChem BioAssay
